# Experiments:
# Experiment in all cases: SPOT peptide array binding signal intensity (averaged, normalized) (arbitrary units (background-subtracted, floor 0; scale differs between SH3 domains)); higher = stronger binding of the SH3 domain to the peptide
# AgAbp1 = molecular target: AgAbp1
# Procedure, shortened: (§1)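 Binding signal refers to normalized, background-subtracted spot intensity averaged over replicates, expressed in arbitrary units that differ between domains. GST-fused SH3 domains from four yeast species were incubated at 10 μg/ml overnight at 4°C on cellulose membranes of synthetic 15-mer peptides with cysteines replaced by serines. Bound protein was detected with anti-GST antibody, an HRP anti-mouse secondary and luminol, and quantified with Genespotter.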
# AgBbc1 = molecular target: AgBbc1
# Procedure, shortened: as §1
# AgBem1-D1 = molecular target: AgBem1-D1
# Procedure, shortened: as §1
# AgBzz1-D1 = molecular target: AgBzz1-D1
# Procedure, shortened: as §1
# AgBzz1-D2 = molecular target: AgBzz1-D2
# Procedure, shortened: as §1
# AgCyk3 = molecular target: AgCyk3
# Procedure, shortened: as §1
# AgFus1 = molecular target: AgFus1
# Procedure, shortened: as §1
# AgHof1 = molecular target: AgHof1
# Procedure, shortened: as §1
# AgHse1 = molecular target: AgHse1
# Procedure, shortened: as §1
# AgLsb1 = molecular target: AgLsb1
# Procedure, shortened: as §1
# AgLsb4 = molecular target: AgLsb4
# Procedure, shortened: as §1
# AgMyo5 = molecular target: AgMyo5
# Procedure, shortened: as §1
# AgNbp2 = molecular target: AgNbp2
# Procedure, shortened: as §1
# AgRvs167 = molecular target: AgRvs167
# Procedure, shortened: as §1
# AgSho1 = molecular target: AgSho1
# Procedure, shortened: as §1
# AgSla1-D1-D2 = molecular target: AgSla1-D1-D2
# Procedure, shortened: as §1
# AgSla1-D3 = molecular target: AgSla1-D3
# Procedure, shortened: as §1
# CaAbp1-D1 = molecular target: CaAbp1-D1
# Procedure, shortened: as §1
# CaAbp1-D2 = molecular target: CaAbp1-D2
# Procedure, shortened: as §1
# CaBbc1 = molecular target: CaBbc1
# Procedure, shortened: as §1
# CaBem1-D1 = molecular target: CaBem1-D1
# Procedure, shortened: as §1
# CaBzz1-D1 = molecular target: CaBzz1-D1
# Procedure, shortened: as §1
# CaBzz1-D2 = molecular target: CaBzz1-D2
# Procedure, shortened: as §1
# CaCyk3 = molecular target: CaCyk3
# Procedure, shortened: as §1
# CaFus1 = molecular target: CaFus1
# Procedure, shortened: as §1
# CaHof1 = molecular target: CaHof1
# Procedure, shortened: as §1
# CaHse1 = molecular target: CaHse1
# Procedure, shortened: as §1
# CaLsb1 = molecular target: CaLsb1
# Procedure, shortened: as §1
# CaLsb4 = molecular target: CaLsb4
# Procedure, shortened: as §1
# CaMyo5 = molecular target: CaMyo5
# Procedure, shortened: as §1
# CaNbp2 = molecular target: CaNbp2
# Procedure, shortened: as §1
# CaRvs167 = molecular target: CaRvs167
# Procedure, shortened: as §1
# CaRvs167-3 = molecular target: CaRvs167-3
# Procedure, shortened: as §1
# CaSho1 = molecular target: CaSho1
# Procedure, shortened: as §1
# CaSla1-D1-D2 = molecular target: CaSla1-D1-D2
# Procedure, shortened: as §1
# CaSla1-D3 = molecular target: CaSla1-D3
# Procedure, shortened: as §1
# ScAbp1 = molecular target: ScAbp1
# Procedure, shortened: as §1
# ScBbc1 = molecular target: ScBbc1
# Procedure, shortened: as §1
# ScBem1-D1 = molecular target: ScBem1-D1
# Procedure, shortened: as §1
# ScBzz1-D1 = molecular target: ScBzz1-D1
# Procedure, shortened: as §1
# ScBzz1-D2 = molecular target: ScBzz1-D2
# Procedure, shortened: as §1
# ScCyk3 = molecular target: ScCyk3
# Procedure, shortened: as §1
# ScFus1 = molecular target: ScFus1
# Procedure, shortened: as §1
# ScHof1 = molecular target: ScHof1
# Procedure, shortened: as §1
# ScHse1 = molecular target: ScHse1
# Procedure, shortened: as §1
# ScLsb1 = molecular target: ScLsb1
# Procedure, shortened: as §1
# ScLsb2 = molecular target: ScLsb2
# Procedure, shortened: as §1
# ScLsb3 = molecular target: ScLsb3
# Procedure, shortened: as §1
# ScLsb4 = molecular target: ScLsb4
# Procedure, shortened: as §1
# ScMyo3 = molecular target: ScMyo3
# Procedure, shortened: as §1
# ScMyo5 = molecular target: ScMyo5
# Procedure, shortened: as §1
# ScNbp2 = molecular target: ScNbp2
# Procedure, shortened: as §1
# ScPex13 = molecular target: ScPex13
# Procedure, shortened: as §1
# ScRvs167 = molecular target: ScRvs167
# Procedure, shortened: as §1
# ScSho1 = molecular target: ScSho1
# Procedure, shortened: as §1
# ScSla1-D1-D2 = molecular target: ScSla1-D1-D2
# Procedure, shortened: as §1
# ScSla1-D3 = molecular target: ScSla1-D3
# Procedure, shortened: as §1
# SpAbp1-D1 = molecular target: SpAbp1-D1
# Procedure, shortened: as §1
# SpBbc1 = molecular target: SpBbc1
# Procedure, shortened: as §1
# SpBzz1-D1 = molecular target: SpBzz1-D1
# Procedure, shortened: as §1
# SpBzz1-D2 = molecular target: SpBzz1-D2
# Procedure, shortened: as §1
# SpCyk3 = molecular target: SpCyk3
# Procedure, shortened: as §1
# SpHof1 = molecular target: SpHof1
# Procedure, shortened: as §1
# SpHof1-2 = molecular target: SpHof1-2
# Procedure, shortened: as §1
# SpHof1-3 = molecular target: SpHof1-3
# Procedure, shortened: as §1
# SpHse1 = molecular target: SpHse1
# Procedure, shortened: as §1
# SpLsb1 = molecular target: SpLsb1
# Procedure, shortened: as §1
# SpLsb4 = molecular target: SpLsb4
# Procedure, shortened: as §1
# SpMyo1 = molecular target: SpMyo1
# Procedure, shortened: as §1
# SpNbp2 = molecular target: SpNbp2
# Procedure, shortened: as §1
# SpPex13 = molecular target: SpPex13
# Procedure, shortened: as §1
# SpRvs167 = molecular target: SpRvs167
# Procedure, shortened: as §1
# SpSla1-D1-D2 = molecular target: SpSla1-D1-D2
# Procedure, shortened: as §1
# SpSla1-D3 = molecular target: SpSla1-D3
# Procedure, shortened: as §1
binder,measurement,setting,value
RSVKRPRRAPRPVVS,SPOT peptide array binding signal intensity,AgAbp1,124
same,SPOT peptide array binding signal intensity,AgBbc1,434
same,SPOT peptide array binding signal intensity,AgBem1-D1,116
same,SPOT peptide array binding signal intensity,AgBzz1-D1,54.5
same,SPOT peptide array binding signal intensity,AgBzz1-D2,19
same,SPOT peptide array binding signal intensity,AgCyk3,2
same,SPOT peptide array binding signal intensity,AgFus1,372
same,SPOT peptide array binding signal intensity,AgHof1,49
same,SPOT peptide array binding signal intensity,AgHse1,592
same,SPOT peptide array binding signal intensity,AgLsb1,4.5
same,SPOT peptide array binding signal intensity,AgLsb4,150
same,SPOT peptide array binding signal intensity,AgMyo5,1.25
same,SPOT peptide array binding signal intensity,AgNbp2,908
same,SPOT peptide array binding signal intensity,AgRvs167,2.17
same,SPOT peptide array binding signal intensity,AgSho1,5
same,SPOT peptide array binding signal intensity,AgSla1-D1-D2,15
same,SPOT peptide array binding signal intensity,AgSla1-D3,6.25
same,SPOT peptide array binding signal intensity,CaAbp1-D1,586
same,SPOT peptide array binding signal intensity,CaAbp1-D2,430
same,SPOT peptide array binding signal intensity,CaBbc1,663
same,SPOT peptide array binding signal intensity,CaBem1-D1,140
same,SPOT peptide array binding signal intensity,CaBzz1-D1,108
same,SPOT peptide array binding signal intensity,CaBzz1-D2,165
same,SPOT peptide array binding signal intensity,CaCyk3,106
same,SPOT peptide array binding signal intensity,CaFus1,208
same,SPOT peptide array binding signal intensity,CaHof1,2
same,SPOT peptide array binding signal intensity,CaHse1,47.5
same,SPOT peptide array binding signal intensity,CaLsb1,0.75
same,SPOT peptide array binding signal intensity,CaLsb4,1720
same,SPOT peptide array binding signal intensity,CaMyo5,2
same,SPOT peptide array binding signal intensity,CaNbp2,1160
same,SPOT peptide array binding signal intensity,CaRvs167,20.3
same,SPOT peptide array binding signal intensity,CaRvs167-3,26.5
same,SPOT peptide array binding signal intensity,CaSho1,198
same,SPOT peptide array binding signal intensity,CaSla1-D1-D2,990
same,SPOT peptide array binding signal intensity,CaSla1-D3,0.5
same,SPOT peptide array binding signal intensity,ScAbp1,113
same,SPOT peptide array binding signal intensity,ScBbc1,306
same,SPOT peptide array binding signal intensity,ScBem1-D1,46.5
same,SPOT peptide array binding signal intensity,ScBzz1-D1,11.5
same,SPOT peptide array binding signal intensity,ScBzz1-D2,26
same,SPOT peptide array binding signal intensity,ScCyk3,32
same,SPOT peptide array binding signal intensity,ScFus1,260
same,SPOT peptide array binding signal intensity,ScHof1,5.25
same,SPOT peptide array binding signal intensity,ScHse1,1150
same,SPOT peptide array binding signal intensity,ScLsb1,156
same,SPOT peptide array binding signal intensity,ScLsb2,31.5
same,SPOT peptide array binding signal intensity,ScLsb3,3170
same,SPOT peptide array binding signal intensity,ScLsb4,192
same,SPOT peptide array binding signal intensity,ScMyo3,1
same,SPOT peptide array binding signal intensity,ScMyo5,4.25
same,SPOT peptide array binding signal intensity,ScNbp2,2270
same,SPOT peptide array binding signal intensity,ScPex13,2.75
same,SPOT peptide array binding signal intensity,ScRvs167,75
same,SPOT peptide array binding signal intensity,ScSho1,344
same,SPOT peptide array binding signal intensity,ScSla1-D1-D2,839
same,SPOT peptide array binding signal intensity,ScSla1-D3,15.8
same,SPOT peptide array binding signal intensity,SpAbp1-D1,146
same,SPOT peptide array binding signal intensity,SpBbc1,12
same,SPOT peptide array binding signal intensity,SpBzz1-D1,250
same,SPOT peptide array binding signal intensity,SpBzz1-D2,≤ 0
same,SPOT peptide array binding signal intensity,SpCyk3,2
same,SPOT peptide array binding signal intensity,SpHof1,268
same,SPOT peptide array binding signal intensity,SpHof1-2,7
same,SPOT peptide array binding signal intensity,SpHof1-3,748
same,SPOT peptide array binding signal intensity,SpHse1,234
same,SPOT peptide array binding signal intensity,SpLsb1,214
same,SPOT peptide array binding signal intensity,SpLsb4,2230
same,SPOT peptide array binding signal intensity,SpMyo1,16
same,SPOT peptide array binding signal intensity,SpNbp2,412
same,SPOT peptide array binding signal intensity,SpPex13,10.5
same,SPOT peptide array binding signal intensity,SpRvs167,11.2
same,SPOT peptide array binding signal intensity,SpSla1-D1-D2,≤ 0
same,SPOT peptide array binding signal intensity,SpSla1-D3,3
